Drawing on PubChem BioAssay (NCATS), this text covers Potency for 40 compounds.

Records with an inconclusive call do not appear. Entries that show only a call come without a potency. The source made the active and inactive calls. Calls come from the whole dose curve; as a rule, active = well fitted inhibition curve with a large enough effect; inconclusive = small, poorly fitted or top-dose-only effect; inactive = no such curve, though single readings can be large or run the other way.
Potency is the fitted concentration of half-maximal effect.

Sequence of Furin (Homo sapiens) (P09958 whole entry, looked up): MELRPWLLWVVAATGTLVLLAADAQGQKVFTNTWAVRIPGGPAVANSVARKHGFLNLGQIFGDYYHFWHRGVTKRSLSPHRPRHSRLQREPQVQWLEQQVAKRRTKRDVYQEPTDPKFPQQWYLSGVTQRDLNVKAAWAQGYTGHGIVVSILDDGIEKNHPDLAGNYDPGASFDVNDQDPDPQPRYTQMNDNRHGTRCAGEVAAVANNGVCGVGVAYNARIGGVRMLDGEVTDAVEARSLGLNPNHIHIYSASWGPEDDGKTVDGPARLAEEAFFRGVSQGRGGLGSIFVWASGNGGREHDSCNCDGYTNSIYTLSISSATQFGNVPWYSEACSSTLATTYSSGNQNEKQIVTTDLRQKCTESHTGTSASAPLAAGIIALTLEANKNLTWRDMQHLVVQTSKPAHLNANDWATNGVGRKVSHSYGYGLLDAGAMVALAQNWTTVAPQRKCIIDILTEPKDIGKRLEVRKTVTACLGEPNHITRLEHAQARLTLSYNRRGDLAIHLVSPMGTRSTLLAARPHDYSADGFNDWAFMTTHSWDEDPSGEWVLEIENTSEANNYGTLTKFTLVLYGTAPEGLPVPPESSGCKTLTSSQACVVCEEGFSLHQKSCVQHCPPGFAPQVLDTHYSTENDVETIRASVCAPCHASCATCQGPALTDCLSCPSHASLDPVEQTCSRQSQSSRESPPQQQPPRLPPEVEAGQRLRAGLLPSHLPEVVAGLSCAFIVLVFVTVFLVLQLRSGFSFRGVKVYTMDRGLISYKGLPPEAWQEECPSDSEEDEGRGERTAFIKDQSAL

This assay has as its target Furin (Homo sapiens) (UniProt P09958). The assay is described as follows: Furin counterscreen qHTS for Zika virus inhibitors (AID 1347149). Note: nearly all actives have a fitted effect of over 70% in size. The settings on record: furin enzymatic counterscreen, fluorogenic substrate; series mostly up to 114 µM. From the text:
Avindra Nath, Ph.D., National Institute of Neurological Disorders and Stroke (NINDS), Bethesda, MD
Radhakrishnan Padmanabhan, Ph.D., Georgetown University (GU), Washington D.C.
Zika Virus causes congenital defects, including microcephaly and is associated with Guillain-Barre syndrome, eningoencephalitis and myelitis in infected adult. […] Using a target-based approach, we hope to establish a screening paradigm to uncover novel, cell-active NS2B-NS3 protease (Zika Virus) specific inhibitors from NCATS' collection of small molecules using qHTS.
Four assay panel was created to identify potential Zika Virus inhibitors. Namely, (1) GU unlinked NS2B-NS3 AMC tagged protease qHTS, (2) GU unlinked NS2B-NS3 Rhodamine tagged protease qHTS, (3) NINDS linked NS2B-NS3 AMC tagged protease qHTS, (4) NINDS linked NS2B-NS3 Rhodamine tagged protease qHTS. Active compounds were re-acquired and re-screened to confirm inhibition. Inhibitors were further screened against various confirmatory and counterscreens in dose response format.
Early Translation Branch (ETB)
National Center for Advancing Translational Sciences (NCATS), Rockville, MD
National Institute of Health (NIH), Bethesda, Maryland
1536-well Furin BOC-RVRR-AMC Protocol:
Human recombinant Furin Serine Protease was purchased from Peprotech (catalog #450-47; full length; Rocky Hill, NJ). Briefly, 3 microL of enzyme (final concentrations of 5 nM), in assay buffer (100 mM HEPES pH 7.0, 1 mM CaCl2 with 0.01% Triton X-100) were dispensed into a 1,536-well solid-bottom black plate (Greiner Bio One, Monroe, NC). Twenty-three nL of compounds (final concentration range 7.28 nM to 114 microM) or control Furin Inhibitor I (Dec-RVKR-CMK; final concentration range 0.248 nM to 8.12 microM) were transferred via Wako Pin-tool (Wako Automation, Richmond, VA). Samples were incubated (RT, protected from light) for 15 minutes followed by a 1 microL substrate addition of BOC-RVRR-AMC (final concentration of 2 microM; Km = ~15 muM90). Plates were then read immediately on a ViewLux High-throughput CCD imager (PerkinElmer, Waltham, MA) equipped with standard UV fluorescence optics (340(30) nm excitation, 450(20) nm emission), then incubated (37C, protected from light) for 15 or 30 minutes (~9% conversion). The change in fluorescence intensity over the 15-minute reaction period was normalized against no-inhibitor and no-enzyme controls and the resulting percent inhibition data were fitted to a 4-parameter Hill equation. Furin Inhibitor I was used as intraplate control.
With `COc1ccc(S(=O)(=O)c2c(O)c(C)cc(NS(=O)(=O)c3ccc(Cl)cc3)c2C(C)C)cc1`, the Potency entry was “inactive”.
Regarding `Cc1oc2c(cc(NS(=O)(=O)c3ccc(Br)cc3)c3ccccc32)c1C(=O)OCc1ccccc1`, the Potency result was “inactive”.
`O=C(O)COc1ccc(-c2nccc3c2C(=O)N(Cc2ccccc2)CC(COc2ccc4cccnc4c2)O3)cc1` (stereo not given): the Potency was 49.4 µM (active).
Consider `N#Cc1ccc(OCC2CN(Cc3cccc(C(F)(F)F)c3)C(=O)c3c(ccnc3-c3ccc(OCC(=O)O)cc3)O2)cc1` (stereo not given), for which the Potency entry is “inactive”.
For the compound `O=c1oc2ccc3ccccc3c2cc1-c1nnc(Nc2cc(C(F)(F)F)ccc2Cl)s1`, the Potency result is “inactive”.
With `O=C(Nc1cccc(C(=O)OCc2cc(=O)n3nc(C4CC4)sc3n2)c1)c1ccc(F)cc1` the entry was “inactive”; with `O=C(CNC(=O)c1ccc(Cl)cc1)OCc1cc(=O)n2nc(C3CCCCC3)sc2n1`, “inactive”.
With `O=C(Nc1ccc(-c2nc3ccccc3s2)c(O)c1)c1ccc(Br)cc1` the entry was “inactive”; with `N#Cc1ccccc1S(=O)(=O)N[C@H]1CO[C@H]2[C@@H]1OC[C@H]2OC(=O)Nc1ccc(Oc2ccccc2)cc1`, “inactive”.
On to `O=c1c(-c2cc(O)c(O)c(O)c2)coc2cc(O)c(O)c(O)c12`, for which the Potency result is “inactive”.
For `C[C@@H](NC(=O)c1ccc(Cl)cc1)c1c(-c2ccc(F)cc2)noc1C(=O)O`, the Potency entry was “inactive”.
Regarding `CC[C@H](C)[C@H]1O[C@]2(CC[C@@H]1C)C[C@@H]1C[C@@H](C/C=C(\C)[C@@H](O[C@H]3C[C@H](OC)[C@@H](O[C@H]4C[C@H](OC)[C@@H](O)[C@H](C)O4)[C@H](C)O3)[C@@H](C)/C=C/C=C3\CO[C@@H]4[C@H](O)C(C)=C[C@@H](C(=O)O1)[C@]34O)O2`, the Potency result is “inactive”.
On to `Cc1oc2c(cc(NS(=O)(=O)c3ccc(F)cc3)c3ccccc32)c1C(=O)OCc1ccccc1`, for which the Potency result is “inactive”.
As for `O=C(Nc1ccccc1)c1ccc2c(O)c(S(=O)(=O)c3ccc(Cl)cc3)c(=O)[nH]c2c1`, the Potency entry is “inactive”.
Take `O=C(OCC#CCSc1nnc(-c2cccc3ccccc23)o1)c1ccc(F)cc1F`: the Potency was 46.9 µM (active).
For the compound `O=C(O)c1ccc(O)c2ncc(N3CCCN(CCc4cccc5ccccc45)CC3)cc12`, the Potency was 49.4 µM (active).
As to `O=C(Nc1ccccc1C(=O)OCc1cc(=O)n2nc(C3CC3)sc2n1)c1ccc(Cl)cc1`, the Potency was 41.8 µM (active).
`O=S(=O)(Nc1ccc(O)c(Sc2nc3ccccc3s2)c1)c1cc(Cl)ccc1Cl`: the Potency result is “inactive”.
In the case of `O=C1C=CC(=O)c2c(O)c(Cl)c(Cl)c(O)c21`, the Potency result was “inactive”.
With `O=C(O)c1cccc(-c2cc(C(F)(F)F)ccc2Cl)c1` the entry was “inactive”; with `O=C(COc1ccccc1)Nc1ccc(C(=O)OCc2cc(=O)n3nc(C4CC4)sc3n2)cc1`, “inactive”; with `Cc1cc(=O)c2c(O)c3c(O)cc(O)c4c5c(O)cc(O)c6c(O)c7c(=O)cc(C)c8c1c2c(c34)c(c65)c78`, “inactive”.
For the compound `CCOc1ccc(C(=O)Nc2ccccc2C(=O)OCc2cc(=O)n3nc(C4CC4)sc3n2)cc1`, the Potency result is “inactive”.
Take `O=C(CSc1nnc(-c2cccc([S+](=O)([O-])NC3CCCC3)c2)n1-c1ccc(F)cc1)Nc1ccc(C(=O)O)cc1`: the Potency entry was “inactive”.
The value for `COc1ccc(Nc2nnc(-c3ccc(C)c(S(=O)(=O)NCc4nc5ccccc5[nH]4)c3)c3ccccc23)cc1` was “inactive”; that for `O=C(O[C@@H]1Cc2c(O)cc(O)cc2OC1c1ccc(O)c(O)c1)c1cc(O)c(O)c(O)c1` (stereo not given in full) was “inactive”.
On to `CCOC(=O)c1ccc(NC(=O)CSc2nc(-c3ccc(OC)cc3)cc(C(F)(F)F)c2C#N)cc1`, for which the Potency entry was “inactive”.
Consider `CCOC(=O)c1ccc(NC(=O)Cn2nnc(-c3ccc(C(F)(F)F)cc3)n2)cc1`, for which the Potency entry is “inactive”.
Regarding `COc1ccc(S(=O)(=O)c2cc(NS(=O)(=O)c3ccc(Cl)cc3)c(C)c(C)c2O)cc1`, the Potency result was “inactive”.
As to `CCOc1ccc(S(=O)(=O)Nc2cc3c(C(=O)OCc4ccccc4)c(C)oc3c3ccccc23)cc1`, the Potency result is “inactive”.
Consider `Cc1cccc(C(=O)Nc2ccc(C(=O)OCc3cc(=O)n4c5c(sc4n3)CCCC5)cc2)c1`, for which the Potency was 46.9 µM (active).
For the compound `Clc1nc2n[nH]nc2nc1Cl`, the Potency was 39.8 µM (active).
Regarding `O=C(Nc1c(C(=O)O)oc2ccccc12)c1ccc(C(F)(F)F)cc1`, the Potency entry is “inactive”.
Take `N#C/C(=C\c1ccc(-c2ccc(Cl)c(C(=O)O)c2)o1)c1nc2ccccc2[nH]1`: the Potency result is “inactive”.
Regarding `Clc1ccc(-c2nn3c(COc4cccc(OCc5nnc6sc(-c7ccc(Cl)cc7)nn56)c4)nnc3s2)cc1`, the Potency result was “inactive”.
With `O=C(O)c1ccc(NS(=O)(=O)c2ccc(Cl)c(C(=O)Nc3ccccc3)c2)cc1`, the Potency entry is “inactive”.
For the compound `O=C(OC1Cc2c(O)cc(O)cc2OC1c1cc(O)c(O)c(O)c1)c1cc(O)c(O)c(O)c1` (stereo not given), the Potency result is “inactive”.
On to `COC(=O)c1ccc(NC(=O)CSc2ncc3c(n2)-c2cc(Cl)ccc2N(Cc2ccccc2)S3(=O)=O)cc1`, for which the Potency is 83.5 µM (active).
On to `CC(C)c1nn2c(=O)cc(COC(=O)c3cccc(NC(=O)c4ccccc4F)c3)nc2s1`, for which the Potency result is “inactive”.
The value for `O=C(Nc1ccc(Oc2ccccc2)cc1)O[C@@H]1CO[C@H]2[C@@H]1OC[C@@H]2NS(=O)(=O)c1ccc(Cl)cc1` was “inactive”.
